Source: PubChem BioAssay (Tox21)
Records with an inconclusive call do not appear. Active and inactive are the calls of the source. Unless noted, the call rests on the fitted dose curve.

Assays:
[1] = qHTS assay to identify small molecule antagonists of the vitamin D receptor (VDR) signaling pathway - cell viability counter screen (AID 743225; active means well fitted curve in the direction sought with a large enough effect in the repeat runs; an effect the other way counts as inactive or inconclusive; further: nearly all actives have a fitted effect of over 50% in size)
Procedure, shortened: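 Same-well multiplex: following 16 h treatment of HEK 293T cells carrying a UAS-driven beta-lactamase reporter with compound and agonist (3 nM final), and a 2 h FRET substrate step, CellTiter-Glo was added and luminescence read after 30 min.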

[2] = qHTS assay to identify small molecule agonists of the NFkB signaling pathway - cell viability counter screen (AID 1159515); further: series mostly up to about 61 µM; nearly all actives have a fitted effect of over 55% in size
Procedure, shortened: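 Parallel cytotoxicity counter screen in ME-180 cells carrying an NFkB-response-element beta-lactamase reporter, 2,000 cells/well. Compound exposure lasted 5 hr at 37 C, 5% CO2. Cell viability was quantified by CellTiter-Glo luminescence.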

[3] = qHTS assay to identify small molecule agonists of the endoplasmic reticulum stress response signaling pathway (AID 1159516; active means well fitted activation curve with a large enough effect in the signal ratio in the repeat runs, not every such curve was filed as active; the % refers to the signal ratio)
Procedure, shortened: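 Using a HeLa line with an ESRE-driven beta-lactamase gene, agonist activity was measured by FRET substrate fluorescence (460 and 530 nm emission) after cells were treated with compounds for 5 hr at 37 C and 5% CO2.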

[4] = qHTS assay to identify small molecule agonists of the endoplasmic reticulum stress response signaling pathway - cell viability counter screen (AID 1159517);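 further: HeLa cells carrying an ER stress response element beta-lactamase reporter; series mostly up to about 61 µM; nearly all actives have a fitted effect of over 50% in size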
Procedure, shortened: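 Cytotoxicity of test compounds toward ESRE-bla HeLa cells was assessed after 5 hr exposure. The luminescent CellTiter-Glo signal was measured 30 min after reagent addition.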

[5] = qHTS assay to identify small molecule antagonists of the retinoid-related orphan receptor gamma (ROR-gamma) signaling pathway - cell viability counter screen (AID 1159520; active means well fitted curve in the direction sought with a large enough effect in the repeat runs; an effect the other way counts as inactive or inconclusive; further: nearly all actives have a fitted effect of over 50% in size)
Procedure, shortened: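 Tet-on ROR gamma CHO cells (1,000/well) were plated 4 hr, given compounds in DMSO for 2 hr at 37 C, then induced with 1 uM final doxycycline for 16 hr. Viability was read as ATP by CellTiter-Glo luminescence after 30 min.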

[6] = target: Nuclear receptor ROR-gamma (Homo sapiens) (UniProt P51449); assay: qHTS assay to identify small molecule antagonists of the retinoid-related orphan receptor gamma (ROR-gamma) signaling pathway (AID 1159521; active means well fitted curve in the direction sought with a large enough effect in the repeat runs; an effect the other way counts as inactive or inconclusive;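 further: CHO cells with doxycycline inducible ROR-gamma driving an RORE luciferase reporter; top concentration of the series differs between compounds; nearly all actives have a fitted effect of over 50% in size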)
Procedure, shortened: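 Inducible-expression reporter assay: doxycycline (1 uM final) switched on RORγ in CHO cells bearing a ROR response element-luciferase construct, with test compounds present from 2 h beforehand. Decreased luminescence after 16 h defined antagonist activity.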

[7] = qHTS assay to identify small molecule agonists of the AP-1 signaling pathway - cell viability counter screen (AID 1159525); further: nearly all actives have a fitted effect of over 55% in size
Procedure, shortened: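 Each titration point was normalised to DMSO and tetra n-octyl ammonium bromide controls. The read was Cell Titer Glo luminescence after 30 min at RT, following 5 h compound exposure of ME-180 AP-1-bla cells at 37 °C.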

[8] = qHTS assay to identify small molecule agonists of the AP-1 signaling pathway (AID 1159526)
[9] = target: Retinoic acid receptor RXR-alpha (Homo sapiens) (UniProt P19793); assay: qHTS assay to identify small molecule agonists of the RXR signaling pathway (AID 1159527); further: nearly all actives have a fitted effect of over 35% in size
Procedure, shortened: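 Compounds in DMSO were added to RXR-alpha-UAS-bla HEK 293T cells kept in 2% charcoal-stripped serum, and incubated 16 hr at 37 C with 5% CO2. Reporter signal came from a 2 hr B/G FRET substrate step.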

[10] = qHTS assay to identify small molecule agonists of the RXR signaling pathway - cell viability counter screen (AID 1159529; active means well fitted curve in the direction sought with a large enough effect in the repeat runs; an effect the other way counts as inactive or inconclusive)
Procedure, shortened: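 Counter screen: CellTiter-Glo luminescence. Cells: RXR-alpha-UAS-bla HEK 293T. Medium: 2% charcoal-stripped FBS. Treatment: 16 h, 37 C. Reagent incubation: 30 min, RT.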

Measured: Potency

Sequence of Retinoic acid receptor RXR-alpha (Homo sapiens) (P19793 whole entry, looked up): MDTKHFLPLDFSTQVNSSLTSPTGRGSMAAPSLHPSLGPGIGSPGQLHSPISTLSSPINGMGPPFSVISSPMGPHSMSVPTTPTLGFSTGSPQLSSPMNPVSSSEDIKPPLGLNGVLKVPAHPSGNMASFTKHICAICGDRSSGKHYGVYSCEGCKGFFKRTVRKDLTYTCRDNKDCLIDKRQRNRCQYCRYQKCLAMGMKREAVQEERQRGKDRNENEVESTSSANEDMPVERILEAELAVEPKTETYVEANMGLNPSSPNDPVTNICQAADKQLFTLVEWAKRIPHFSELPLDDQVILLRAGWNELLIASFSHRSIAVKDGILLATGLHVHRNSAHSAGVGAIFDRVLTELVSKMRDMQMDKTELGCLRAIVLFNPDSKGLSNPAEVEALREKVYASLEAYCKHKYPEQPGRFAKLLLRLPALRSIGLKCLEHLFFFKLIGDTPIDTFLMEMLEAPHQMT

CCCCCCCCCCCCCC(=O)OCC
inactive: all assays above

Cc1ccc(Br)cc1
inactive: all assays above

CCCCCCCC(=O)N(C)C
inactive: all assays above

CC(C)(C)NCC(O)COc1cccc2c1CCC(=O)N2 (stereo unspecified)
inactive: all assays above

Cc1ccc2cccnc2c1
not listed: [1]
inactive: all other assays above

CC(=O)/C=C/C=C1/C2CCC(C2)C1(C)C (stereo unspecified)
inactive: all assays above

CCOC(=O)CC
not listed: [1]
inactive: all other assays above

CCCc1ccc(O)c(OC)c1
not listed: [1]
inactive: all other assays above

CO/N=C(\C(=O)O)c1csc(NC(=O)CCl)n1
inactive: all assays above

CCCCC(CC)COC(=O)CC#N (stereo unspecified)
inactive: all assays above

Cc1ccc(O)c(C(=O)c2ccccc2)c1
not listed: [1]
inactive: all other assays above
